Here are results for 29 compounds from PubChem BioAssay (NCATS).

The structures appear in SMILES notation. Records with an inconclusive call do not appear. Active and inactive are the calls of the source. Calls follow the shape of the dose curve; as a rule, active = well fitted curve in the direction sought with a large enough effect; inconclusive = small, poorly fitted or top-dose-only effect, or another doubt; inactive = no such curve, though single readings can be large; an effect the other way counts as inactive or inconclusive.

The nature of assay [1]: qHTS to identify inhibitors of the type 1 interferon - major histocompatibility complex class I in skeletal muscle: primary screen against the NCATS Pharmaceutical Collection (AID 1347407).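 Also: luminescence of HiBiT knocked into endogenous HLA-B as interferon-induced MHC class I level.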 An outline of the steps:
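Immortalized human myoblasts (C25cl48) with HiBiT knocked into endogenous HLA-B*08:01 were stimulated with 4.0 ng/ml IFN-beta and treated with compounds ([…] top 46 uM) for 24 hrs at 37 C. HiBiT lytic luminescence read.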

Assay [2] deals with Protein phosphatase 1D (Homo sapiens) (UniProt O15297). Briefly: RapidFire Mass Spectrometry qHTS Assay for Modulators of WT P53-Induced Phosphatase 1 (WIP1) (AID 1347424).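 Also: amount of dephosphorylated VEPPL-S-QETFS peptide product formed by WIP1; series mostly up to about 63 µM.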 The method, boiled down:
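10 nM WIP1 + cpd, 1 h RT; + 2 uM VEPPL-pS-QETFS, 5 min RT; stop 0.5% formic acid; labelled product standard 1 uM; RapidFire MS. Buffer 50 mM Tris pH 7.5, 30 mM MgCl2, 1 mM TCEP.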

Assay [3] has the same target. Briefly: Rhodamine-PBP qHTS Assay for Modulators of WT P53-Induced Phosphatase 1 (WIP1) (AID 1347425). The method, boiled down:
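The read-out is the change in Rhodamine-PBP fluorescence (f1 - f0, ex 525/em 598 nm) as Pi is released, read each minute for 11 min. Final reaction: 5 nM WIP1, 10 uM phosphopeptide VEPPL-pS-QETFS, 10 uM Rh-PBP, 50 mM Tris-HCl pH 7.5, 30 mM MgCl2. Compound was preincubated with enzyme for 1 hour at room temperature.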

Assay [4] in a line: Primary qHTS for inhibitors of La Crosse Virus (LACV) - induced cell death in SH-SY5Y cells (AID 1508616).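 Also: top concentration of the series differs between compounds; higher means more rescue of cells from virus-induced death.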 An outline of the steps: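 Luminescent ATP readout (ATPLite 1step, 5 min room temperature) measured rescue from LACV-induced death after 6 days of infection at 0.01 MOI; normalized to infected DMSO wells and uninfected DMSO wells.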
Assay [5] has as its target Calcium and integrin-binding protein 1 (Homo sapiens) (UniProt Q99828). Briefly: Confirmatory qHTS for Identification of Calcium Integrin Binding Protein 1 (CIB1) Competitor (AID 1508617). Also: nearly all actives have a fitted effect of over 65% in size. Also: potency is read from the fitted curve at half-maximal effect. The method, boiled down: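 Compounds at up to 114 uM final met 1 uM GST-tagged CIB1 for 15 min at room temperature (HEPES pH 7.4, 5 mM CaCl2). FITC-labelled alphaIIb peptide, 100 nM, added; polarization read after 15 min more.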

Assay [6] in a line: qHTS to identify inhibitors of the type 1 interferon - major histocompatibility complex class I in skeletal muscle: primary screen against the NCATS Mechanism Interrogation Plate v5.0 (MIPE) Libary (AID 1347411). Also: potency is read from the fitted curve at half-maximal effect; nearly all actives have a fitted effect of over 65% in size. The method, boiled down:
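Immortalized human C25cl48 myoblasts with HiBit knocked into endogenous HLA-B*08:01 were stimulated with 4.0 ng/ml IFN-beta and exposed to compounds (11-point 1:3 titration, top 46 uM final) for 24 hrs at 37 C; HiBiT lytic luminescence measured.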

Chain of Calcium and integrin-binding protein 1 (Homo sapiens) (Q99828 whole entry, looked up): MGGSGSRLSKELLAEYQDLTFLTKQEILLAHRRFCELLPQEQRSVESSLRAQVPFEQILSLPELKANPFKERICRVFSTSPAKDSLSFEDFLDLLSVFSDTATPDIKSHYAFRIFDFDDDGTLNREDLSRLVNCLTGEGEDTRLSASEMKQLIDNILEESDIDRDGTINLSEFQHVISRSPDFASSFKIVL
Chain of Protein phosphatase 1D (Homo sapiens) (O15297 whole entry, looked up): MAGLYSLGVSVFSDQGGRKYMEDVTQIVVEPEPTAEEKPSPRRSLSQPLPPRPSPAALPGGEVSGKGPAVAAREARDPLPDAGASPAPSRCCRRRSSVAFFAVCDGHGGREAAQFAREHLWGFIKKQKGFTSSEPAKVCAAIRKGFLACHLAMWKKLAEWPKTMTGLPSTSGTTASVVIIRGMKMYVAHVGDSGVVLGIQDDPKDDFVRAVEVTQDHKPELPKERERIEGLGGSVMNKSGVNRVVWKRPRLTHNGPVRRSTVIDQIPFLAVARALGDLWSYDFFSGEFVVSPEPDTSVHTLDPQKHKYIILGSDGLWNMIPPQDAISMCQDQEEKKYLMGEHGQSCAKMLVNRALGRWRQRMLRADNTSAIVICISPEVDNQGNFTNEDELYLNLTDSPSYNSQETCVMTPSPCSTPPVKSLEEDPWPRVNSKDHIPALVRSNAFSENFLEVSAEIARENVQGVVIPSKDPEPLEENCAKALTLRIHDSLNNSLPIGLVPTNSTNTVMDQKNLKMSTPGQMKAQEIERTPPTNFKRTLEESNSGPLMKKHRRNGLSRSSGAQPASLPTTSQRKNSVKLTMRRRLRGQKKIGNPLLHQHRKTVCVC

Take `COP(=O)(OC)OC(c1ccc(Cl)cc1)P(=O)(OC)OC` (centres undefined): the Potency result in assay [1] and in assay [2] was “inactive” throughout. Further, the result in assay [3] and in assay [4] was inactive.
Turning to `O=C1C(O)=C(O)C(=O)C(O)=C1O`, the Potency result in assay [1] and in assay [2] was “inactive” throughout. Also, the call in assay [3] and in assay [4] was inactive.
`CC(CNC1CCCCC1)OC(=O)c1ccccc1` (centres undefined): the Potency entry in assay [1] and in assay [2] was “inactive” each time. The compound was classed as inactive in assay [3] and in assay [4].
For the compound `COc1ccc(C(=O)c2ccccc2)c(O)c1`, the Potency entry in assay [1] and in assay [2] was “inactive” in each case. Moreover, the compound was classed as inactive in assay [3] and in assay [4].
Consider `CCCCCCCCCCCCOCCOCCOCCOCCOCCOCCOCCOCCOCCO`, for which the Potency entry in assay [1] and in assay [2] was “inactive” each time. For the same compound, the call in assay [3] and in assay [4] was inactive.
With `CC(C)(C)CC(C)(C)c1ccc(O)c(-n2nc3ccccc3n2)c1`, the Potency entry in assay [1] and in assay [2] was “inactive” in each case. Further, the compound was called inactive in assay [3] and in assay [4].
Take `CC(C)CCCC(C)N` (centres undefined): the Potency result in assay [1] and in assay [2] was “inactive” in each case. Further, the compound was called inactive in assay [3] and in assay [4].
Regarding `CC(C)(C)NCC(O)COc1cccc2c1C[C@H](O)[C@H](O)C2` (some centres undefined), the Potency result in assay [1] and in assay [2] was “inactive” each time. The call in assay [3] and in assay [4] was inactive.
As to `CCc1cc(Cl)c(OC)c(C(=O)NC[C@@H]2CCCN2CC)c1O`, the Potency entry in assay [1] and in assay [2] was “inactive” in each case. The compound was called inactive in assay [3] and in assay [4].
On to `O=C(CCN1CCN2CCCC2C1)N1c2ccccc2Sc2ccc(Cl)cc21` (centres undefined), for which the Potency result in assay [1] and in assay [2] was “inactive” throughout. The compound was classed as inactive in assay [3] and in assay [4].
For `Nc1ccc(C(=O)NCC(=O)O)cc1`, the Potency result in assay [1] and in assay [2] was “inactive” throughout. Further, the compound was called inactive in assay [3] and in assay [4].
For the compound `CCNC(=O)NCc1cccc(Cl)c1`, the Potency result in assay [1] and in assay [2] was “inactive” each time. Moreover, the compound was called inactive in assay [3] and in assay [4].
In the case of `CC(C)Cn1cnc2c1c(=O)n(C)c(=O)n2C`, the Potency result in assay [1] and in assay [2] was “inactive” in each case. In addition, the compound was classed as inactive in assay [3] and in assay [4].
For `CC(O)Cn1cnc2c1c(=O)n(C)c(=O)n2C` (centres undefined), the Potency result in assay [1] and in assay [2] was “inactive” each time. Further, the call in assay [3] and in assay [4] was inactive.
Turning to `CN(C)CCN1C(=O)c2ccccc2N(C)c2ccccc21`, the Potency entry in assay [1] and in assay [2] was “inactive” in each case. In addition, the outcome in assay [3] and in assay [4] was inactive.
As for `CC(C)Nc1cccnc1N1CCN(C(=O)c2cc3cc(NS(C)(=O)=O)ccc3[nH]2)CC1`, the Potency result in assay [1] and in assay [2] was “inactive” each time. Besides, the compound was classed as inactive in assay [3] and in assay [4].
Take `C[C@]12CCC(=O)C=C1C=C[C@@H]1[C@@H]2CC[C@@]2(C)[C@H]1CC[C@@]21CCC(=O)O1`: the Potency result in assay [1] and in assay [2] was “inactive” throughout. The compound was called inactive in assay [3] and in assay [4].
Turning to `NCCNC(=O)c1ccc(Cl)cn1`, the Potency entry in assay [1] and in assay [2] was “inactive” in each case. Further, the outcome in assay [3] and in assay [4] was inactive.
In the case of `COc1cc(NS(=O)(=O)c2ccc(N)cc2)ncn1`, the Potency entry in assay [1] and in assay [2] was “inactive” in each case. Besides, the outcome in assay [3] and in assay [4] was inactive.
For `CCCCNC(=O)NS(=O)(=O)c1ccc(N)cc1`, the Potency result in assay [1] and in assay [2] was “inactive” in each case. Also, the compound was classed as inactive in assay [3] and in assay [4].
In the case of `c1ccc(CC2=NCCN2)cc1`, the Potency result in assay [1] and in assay [2] was “inactive” in each case. The call in assay [3] and in assay [4] was inactive.
Regarding `CCC(C(=O)OCCOCCN(CC)CC)c1ccccc1` (centres undefined), the Potency result in assay [1] and in assay [2] was “inactive” in each case. Further, the compound was classed as inactive in assay [3] and in assay [4].
Consider `CO[C@]12C[C@@H](COC(=O)c3cncc(Br)c3)CN(C)[C@@H]1Cc1cn(C)c3cccc2c13`, for which the Potency result in assay [1] and in assay [2] was “inactive” each time. Moreover, the outcome in assay [3] and in assay [4] was inactive.
`O=S(=O)(O)c1ccc(O)cc1`: the Potency result in assay [1] and in assay [2] was “inactive” each time. Besides, the compound was called inactive in assay [3] and in assay [4].
As to `CCCCCCCCCCCCCC(=O)OC(C)C`, the Potency result in assay [1] and in assay [2] was “inactive” in each case. In addition, the compound was called inactive in assay [3] and in assay [4].
With `CN1CCc2cccc3c2[C@H]1Cc1ccc(O)c(O)c1-3`, the Potency result in assay [5] was “inactive”.
For `CCCCCN=C(N)N/N=C/c1c[nH]c2ccc(OC)cc12`, in assay [6], the Potency is 6.58 µM (active).
Consider `Oc1ccc(Cl)cc1Cc1cc(Cl)ccc1O`, for which the Potency in assay [5] is 44.7 µM (active).
Still for that read-out and setting: for `CCc1oc2ccccc2c1C(=O)c1cc(I)c(O)c(I)c1` the value was 35.5 µM (active).
